Data taken from PubChem BioAssay.

Columns and labels:
[1] = system: Human papillomavirus type 1a protein E7 (residues 44-93); assay: HPV1a E7 fragment binders on microarrays, primary screen, biochemical, small-molecule microarray, residues 44-93, 635 nm fluorescence (AID 1108); conditions: small-molecule microarray binding, fluorescence 635 nm; higher = more signal;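 further: E7 fragment applied at 1 µg/mL in TBST for 1 h at 4 C; score combines spot fluorescence with its signal to noise ratio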
[2] = modulators of HCV replicon luciferase signal, primary screen, HCV replication inhibitor project, Huh7 cells, luciferase reporter (AID 1109); conditions: 48 h, higher = more signal;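 further: huh7 hepatoma cells harbouring a luciferase neomycin HCV replicon reporter; luciferase luminescence as measure of HCV replicon replication; test concentration not given here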
[3] = target: Left-right determination factor 2 (Homo sapiens) (UniProt O00292); assay: LEFTY2 binders on small-molecule microarrays, primary screen, biochemical, small-molecule microarray, 635 nm fluorescence scan (AID 1110); conditions: LEFTY2 binding, higher = more signal
Chain of Left-right determination factor 2 (Homo sapiens) (O00292 whole entry, looked up): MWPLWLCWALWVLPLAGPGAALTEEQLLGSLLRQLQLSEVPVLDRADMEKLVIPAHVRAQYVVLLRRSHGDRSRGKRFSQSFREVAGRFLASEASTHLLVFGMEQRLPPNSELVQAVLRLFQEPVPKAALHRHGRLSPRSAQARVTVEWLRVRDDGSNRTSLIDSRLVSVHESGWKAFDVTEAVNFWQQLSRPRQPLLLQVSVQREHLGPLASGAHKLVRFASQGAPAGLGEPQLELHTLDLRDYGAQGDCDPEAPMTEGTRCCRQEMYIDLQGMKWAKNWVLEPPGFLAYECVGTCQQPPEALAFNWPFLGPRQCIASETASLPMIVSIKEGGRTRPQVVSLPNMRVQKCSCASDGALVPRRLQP

[4] = target: Calmodulin-1 (Homo sapiens) (UniProt P0DP23); assay: CALM1 binders on microarrays, EGTA buffer, profiling panel, biochemical, small-molecule microarray, Cy5-labelled CALM1 (AID 1111); conditions: Cy5-CALM1 binding fluorescence, higher = more signal;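 further: labelled calmodulin applied in Tris saline Tween buffer holding calcium plus EGTA and DTT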
[5] = target: Calmodulin-1 (Homo sapiens) (UniProt P0DP23); assay: calcium-bound CALM1 binders on microarrays, profiling panel, artefact control for SMM control-protein annotation, biochemical, small-molecule microarray, Cy5-labelled CALM1, plus calcium (AID 1112); conditions: Cy5-CALM1 binding fluorescence, higher = more signal;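 further: score merges spot fluorescence with signal to noise from triplicate slides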
[6] = small-molecule microarray binders of probe aWnt5a, primary screen, biochemical, biotinylated probe, 635/667 nm fluorescence (AID 1113); conditions: higher = more signal;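 further: score merges 667 nm fluorescence intensity with signal-to-noise per printed feature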
[7] = small-molecule microarray binders of probe aShh, primary screen, biochemical, biotinylated probe, 635/667 nm fluorescence (AID 1114); conditions: higher = more signal;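 further: probe is biotin-labelled aShh protein from a stem cell growth factor screen; measures binding of labelled protein to compounds printed on the slide; score merges feature fluorescence at 667 nm with signal-to-noise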
[8] = small-molecule microarray binders of probe aNog, primary screen, biochemical, biotinylated probe, 635/667 nm fluorescence (AID 1115); conditions: higher = more signal;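 further: probe is biotinylated aNog protein used at 0.15 µg/mL for 1 h at 4 C; z-score combines 667 nm fluorescence of each spot with its signal to noise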
[9] = target: Torsin-1A-interacting protein 1 (Homo sapiens) (UniProt Q5JTV8); assay: LAP1 binders from COS7 cell lysate, primary screen, small-molecule microarray, 635/667 nm fluorescence (AID 1116); conditions: COS7-hLAP1 lysate binding, 635 nm fluorescence, higher = more signal
Chain of Torsin-1A-interacting protein 1 (Homo sapiens) (Q5JTV8 whole entry, looked up): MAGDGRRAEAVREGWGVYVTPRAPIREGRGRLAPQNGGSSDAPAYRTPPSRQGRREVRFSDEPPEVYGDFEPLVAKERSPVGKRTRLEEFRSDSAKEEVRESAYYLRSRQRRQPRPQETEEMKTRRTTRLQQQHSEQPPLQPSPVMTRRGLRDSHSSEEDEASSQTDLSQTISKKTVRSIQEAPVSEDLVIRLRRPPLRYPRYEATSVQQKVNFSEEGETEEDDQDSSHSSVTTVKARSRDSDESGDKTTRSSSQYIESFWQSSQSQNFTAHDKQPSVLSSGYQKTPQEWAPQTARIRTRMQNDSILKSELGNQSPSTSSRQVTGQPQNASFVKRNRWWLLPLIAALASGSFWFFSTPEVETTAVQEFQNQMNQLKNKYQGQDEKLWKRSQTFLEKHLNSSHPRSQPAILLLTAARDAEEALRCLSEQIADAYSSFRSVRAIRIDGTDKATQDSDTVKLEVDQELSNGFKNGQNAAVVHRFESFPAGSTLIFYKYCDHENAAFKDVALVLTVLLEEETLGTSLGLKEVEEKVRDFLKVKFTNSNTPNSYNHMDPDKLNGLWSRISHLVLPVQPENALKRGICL

[10] = target: Alpha-bungarotoxin (Bungarus multicinctus) (UniProt P60615); assay: alpha-bungarotoxin binders on microarray, profiling panel, artefact control for SMM control protein annotation, biochemical, small-molecule microarray, Alexa647 label, 635/667 nm fluorescence (AID 1117); conditions: alpha-BTX-A647 binding fluorescence, higher = more signal
Chain of Alpha-bungarotoxin (Bungarus multicinctus) (P60615 whole entry, looked up): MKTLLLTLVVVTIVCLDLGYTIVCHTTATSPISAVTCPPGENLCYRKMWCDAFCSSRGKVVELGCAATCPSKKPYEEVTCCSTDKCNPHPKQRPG

Compound	composite z-score [1]	z-score [2]	composite z-score [3]	composite z-score [4]	composite z-score [5]	composite z-score [6]	composite z-score [7]	composite z-score [8]	composite z-score [9]	composite z-score [10]
CCOC(=O)[C@H](CC(C)C)NC(=O)CCC1CC(OC(=O)NCCc2ccc(F)cc2)CC2(CCCC(COC(=O)NCCc3ccc(Cl)cc3)O2)O1 (stereo not given in full)	0.585	-1.19	0.839	-0.222	-0.0499	-0.0044	-0.156	-0.45	0.456	1.02
CC(C)CON=C1C[C@@H](O)[C@@H](O)[C@@H]2[C@@H]3C(=O)N(Cc4ccc5c(c4)OCO5)C(=O)[C@@H]3CC[C@H]12	1.33	-1.24	0.375	-0.382	-0.576	0.0044	-0.291	-0.467	0.54	0.411
COc1ccc(O[C@H]2C=C[C@@H](c3ccccc3)O[C@@H]2CON=C(C)C)cc1	-0.336	-0.75	0.317	0.0047	0.495	0.0761	0.318	0.118	0.314	0.724
CC1O[C@H]2C3=C(C(=O)[C@@H]4O[C@@H]4[C@H]3O)[C@@H]1C1[C@@H](C)OC=C3[C@H](O)C4O[C@@H]4C(=NOCc4ccccc4)[C@]312 (stereo not given in full)	-0.768	-3.71	0.18	-0.472	-0.177	-0.0519	0.225	-0.347	-0.192	-0.725
O=C(C=Cc1ccc2c(c1)OCO2)c1ccc(F)cc1	-0.9	2.84	0.976	-0.481	-1.41	-0.0455	0.297	-0.126	0.569	0.444
COC(=O)CC=C[C@@H](C)[C@@H](C=NO[C@H](C)c1cn([C@H](CO)Cc2ccccc2)nn1)NS(=O)(=O)c1ccc(C)cc1	0.37	-1.35	0.483	0.333	-0.215	-0.152	0.178	-0.0196	1.42	1.56
CCc1cc2c(nc1CC)CCN(CCC(C)=NOC[C@H]1O[C@H](c3ccccc3)C=C[C@@H]1Oc1ccc(OC)cc1)C2	0.371	-3.16	-0.0061	-0.112	0.366	-0.0944	0.0639	-0.0065	0.76	0.292
C[C@H]1CC[C@H]2C(=O)OC(CO)CN2[C@@H]1c1ccc(Br)cc1 (stereo not given in full)	-0.558	-0.125	0.137	-0.201	-0.607	-0.0778	0.0284	-0.178	-0.303	0.867
COC(=O)[C@@H]1CC[C@H](C)[C@@H](c2ccc(C)cc2)N1C(=O)c1ccc(C=NO[C@@H](C)c2cn([C@H](CO)Cc3ccccc3)nn2)cc1	1.3	-2.25	0.785	-0.0062	-0.388	0.116	-0.0146	-0.0554	0.641	0.51
CO[C@H]1COC(=O)CCC[C@@H](C)[C@H](OC)COC(=O)[C@@H](C)NC(=O)CC=C[C@@H]1C	-1.44	-1.29	1.19	-0.654	-1.61	-0.117	0.0483	-0.0684	0.992	-0.314
O=C1CCCC=C1C(CCc1ccccc1)OC(=O)c1ccc(Br)cc1 (stereo not given)	-2.1	1.15	0.572	-1.11	-0.622	-0.124	-0.147	-0.348	-0.108	-0.334
Cc1ccc(S(=O)(=O)n2c3ccccc3c3nnc(C(=O)c4ccccc4)nc32)cc1	-0.463	3.59	0.563	-0.357	-0.367	0.0491	-0.332	-0.0926	0.302	-0.306
CCCNC(=O)OC[C@H]1O[C@H](CCON=C(C)CCN2CCc3nc(CC)c(CC)cc3C2)C=C[C@@H]1Oc1ccc(OC)cc1	-0.263	-3.27	0.223	-0.254	-0.875	-0.034	-0.154	-0.4	0.345	0.381
CO[C@@H]1COC(=O)CC=C[C@H](C)[C@H](OC)COC(=O)[C@H](C)NC(=O)CC=C[C@H]1C	-0.724	1.39	0.965	-0.981	-2.34	-0.0145	0.479	-0.368	-0.242	-0.592
O=C1[C@H]2[C@H]3[C@H](O)[C@H](O)CC(=NOCc4ccccc4)[C@@H]3CC[C@H]2C(=O)N1c1ccc(F)cc1F	-0.392	0.606	0.303	-0.201	-0.57	-0.0519	0.0278	0.0369	0.0133	0.297
C=CC1=C[C@H](O)[C@@H]2O[C@@H]2C12OCCCO2	0.304	-0.876	0.152	-0.396	-1.05	-0.105	-0.381	-0.165	0.169	0.43
CCc1cc2c(nc1CC)CCN(CCC(C)=NO[C@H](C)c1cn([C@H](CO)Cc3ccccc3)nn1)C2	0.21	-2.38	0.437	-0.315	-0.439	-0.0165	1.19	-0.4	0.967	0.568
C#CCCCON=C1C[C@@H](O)[C@@H](O)[C@@H]2[C@@H]3C(=O)N(CC)C(=O)[C@@H]3CC[C@@H]12	0.431	-0.113	0.507	-0.4	-0.749	-0.164	-0.197	-0.133	0.586	1.27

Compound	composite z-score [1]	z-score [2]	composite z-score [3]	composite z-score [4]	composite z-score [5]	composite z-score [6]	composite z-score [7]	composite z-score [8]	composite z-score [9]	composite z-score [10]
CC(C)=CCCC(C)=CCON=C1C[C@@H](O)[C@@H](O)[C@@H]2[C@@H]3C(=O)N(C(C)(C)C)C(=O)[C@@H]3CC[C@@H]12	0.0739	-0.0781	0.542	-0.195	-0.608	-0.0203	-0.0626	-0.116	0.1	0.372
CCOC(=O)C1=NO[C@@]2(C=C(Br)C3(OCCCO3)[C@H]3O[C@H]32)C1	0.339	-0.154	1.13	-2.14	-2.64	-0.138	0.0952	-0.452	-0.143	2.04
CC=CC1=C(CO)C(=O)[C@@H]2O[C@@H]2C1=O	-1.52	-2.28	1.27	-1.58	-1.61	-0.145	-0.304	0.0947	-0.822	0.177
CCOC(=O)C1=NO[C@]2(C=C(Br)C3(OCCCO3)[C@H]3O[C@H]32)C1	-1.53	0.426	0.306	-1.04	-0.175	-0.161	-0.0879	0.341	0.194	0.477
CC(C)(C)N1C(=O)[C@H]2[C@H]3[C@H](O)[C@H](O)CC(=O)[C@@H]3CC[C@H]2C1=O	0.3	0.6	0.709	-0.339	-0.518	-0.0125	0.0121	-0.108	0.804	0.106
C#CCCCON=C1C[C@@H](O)[C@@H](O)[C@@H]2[C@@H]3C(=O)N(CCC(=O)OCC)C(=O)[C@@H]3CC[C@H]12	0.0844	0.283	0.387	1.16	0.221	-0.13	0.172	-0.253	0.544	0.401
COc1ccc(O[C@H]2C=C[C@@H](c3ccccc3)O[C@@H]2COC(=O)CCC(C)=NOC[C@@H](O)[C@H]2O[C@@H]3OC(C)(C)O[C@@H]3[C@H]2O)cc1	1.07	-0.0939	0.706	-0.166	-0.627	0.0001	-0.291	-0.232	0.419	0.0391
CON=CC[C@@H]1C=C[C@H](OC(C)=O)[C@@H](COC(C)=O)O1	-0.0635	0.569	0.533	-0.536	-0.688	0.0004	0.351	-0.0281	0.292	0.479
CON=C[C@@H](NS(=O)(=O)c1ccc(C)cc1)[C@H](C)C=CCC(=O)OC	-0.933	0.604	0.532	-0.654	-1.31	-0.128	0.0756	-0.425	0.22	-0.0634
CCOC(=O)NN=C1C[C@@H](O)[C@@H](O)[C@@H]2[C@@H]3C(=O)N(c4ccc(F)cc4F)C(=O)[C@@H]3CC[C@@H]12	0.687	0.0324	0.292	-0.167	-0.205	-0.0087	-0.108	-0.213	0.196	-0.234
CCCCC#C[C@@H]1C=C[C@H](OC(C)=O)[C@@H](COC(C)=O)O1	0.713	-2.47	0.579	0.349	-0.0635	-0.118	-0.221	-0.285	0.339	0.217
Cc1ccc(S(=O)(=O)N[C@H]2COC(=O)CC=C[C@@H](C)COC(=O)CC=C[C@@H]2C)cc1	-0.572	0.391	0.449	-0.606	-1.24	-0.12	-0.153	-0.222	0.163	-0.361
COC(=O)CC=C[C@@H](C)[C@@H](C=NOC[C@H]1O[C@H](c2ccccc2)C=C[C@@H]1Oc1ccc(OC)cc1)OC	-0.585	-1.7	-0.255	-1.15	-1.27	-0.106	-0.243	-0.44	-0.37	-0.262
CO[C@@H]1COC(=O)[C@@H]2CCCN2C(=O)[C@@H](C)COC(=O)CC=C[C@H]1C	1.04	-0.913	0.861	-0.149	-0.439	-0.147	0.284	0.0453	0.378	0.234
COC(=O)[C@@H]1CC[C@H](C)[C@@H](c2ccc(C)cc2)N1C(=O)c1ccc(C=NO[C@@H]2O[C@H](COC(C)=O)[C@@H](OC(C)=O)[C@H](OC(C)=O)[C@H]2OC(C)=O)cc1	0.918	-0.465	0.368	0.0167	-0.371	-0.124	0.313	-0.0208	0.218	0.884
O=c1n(-c2ccccc2)c(=O)n2n1CC[C@@H]1C(=NOCc3ccccc3)[C@H]3O[C@H]3[C@@H](O)[C@@H]12	0.0398	-2.05	0.582	-0.608	-0.879	-0.164	-0.0035	-0.113	0.0741	1.55
CO[C@H]1COC(=O)CC=C[C@H](C)COC(=O)[C@@H](C)NC(=O)CC=C[C@@H]1C	-1.45	-1.83	1.54	-1.13	-2.44	-0.0816	-0.0035	-0.137	0.621	0.13
